The text below walks through data of PubChem BioAssay AID799 (SRMLSC, 2007).

SMILES strings stand for the structures. Hit rate of the full screen: of about 140,000 compounds, about 840 (0.6%) were called active.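 Rule for the calls: active = viability gain under doxorubicin at or above a set limit, the compound median plus 3 SD (cut at about 4.7% in these data); inactive = the rest.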 For the sample, actives were picked, then their nearest neighbours and some compounds at random.

The experiment is described as follows: H69AR viability gain despite doxorubicin, primary screen, MRP-1 activator project, H69AR cells, CellTiter-Glo (AID 799).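 Note: MRP-1 overexpressing cells given doxorubicin 25 µM after compound pretreatment; 18-22 h compound pretreatment then 72 h with doxorubicin before readout; 0% = doxorubicin-only wells and 100% = vehicle-treated cells without doxorubicin.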 The settings on record: viability rescue, at 10 µM, active compounds read high.
`CCC1(C)Cc2c(sc3nc(SC)nc(N)c23)CO1` (configuration not stated): the viability increase is -0.12% (inactive).

Turning to `CN(C(=O)c1c(Cl)cnn1C)C12CC3CC(CC(C3)C1)C2`, the viability increase is -1.48% (inactive).

As for `Cc1ccn(-c2cccc(-n3ccc(C)n3)n2)n1`, the viability increase is 1.12% (inactive).

As for `Cc1ccc(C2=N/C(=C\c3ccc(OS(=O)(=O)c4ccc(C)cc4)cc3)C(=O)O2)cc1`, the viability increase is -1.26% (inactive).

On to `COc1ccc(/C=C/C(=O)Nc2c(C)nn(C)c2C)cc1COc1ccc(Br)cc1`, for which the viability increase was 7.14% (active).

As to `COc1ccc(NS(=O)(=O)c2ccc(NC(=O)C(C)(C(F)(F)F)C(F)(F)F)cc2)nn1`, the viability increase was -0.72% (inactive).

For `c1ccc2c(CSCc3nc4ccccc4[nH]3)cccc2c1`, the viability increase was -0.17% (inactive).

Take `CC(C)(C)C1CCC(OC(=O)CCC(=O)Nc2ccccc2)CC1` (configuration not stated): the viability increase is 3.57% (inactive).

`CC1CCN(C(=O)c2ccc(S(=O)(=O)Cc3cc(F)ccc3F)c([N+](=O)[O-])c2)CC1`: the viability increase is -4.87% (inactive).

Turning to `COc1ccc(OCC(O)CNC(=O)Nc2ccc(Cl)cc2)cc1` (configuration not stated), the viability increase was 2.65% (inactive).

Consider `CN(C)CCCNC(=S)NCc1ccc(Cl)cc1`, for which the viability increase is -0.81% (inactive).

For `COc1ccc(OC)c(-c2c(=O)n(OCc3ccccc3Br)c3ccccc3[n+]2[O-])c1`, the viability increase was -1.16% (inactive).

On to `Cc1c(CCO)sc[n+]1CC(=O)OC12CC3CC(CC(C3)C1)C2`, for which the viability increase was -0.72% (inactive).

Consider `Cc1ccc(CC2S/C(=C(/C#N)C(=O)N3CCOCC3)N(c3ccccc3)C2=O)cc1` (configuration not stated), for which the viability increase was 7.14% (active).

For `O=C1NC(=Nc2ccc(Cl)cc2)SC1Cc1cccc(Cl)c1Cl` (configuration not stated), the viability increase is 6.35% (active).

Take `CCc1nnc(NC(=O)C2CCCN2S(=O)(=O)c2ccccc2)s1` (configuration not stated): the viability increase is 12.4% (active).

In the case of `CCOc1ccc(OCC)c(-c2c(=O)n(OCc3ccc(Cl)cc3)c3ccccc3[n+]2[O-])c1`, the viability increase was 7.22% (active).

Regarding `N=C(N)SCc1cccc2ccccc12`, the viability increase was 8.11% (active).

With `CC1CCN(C(=O)c2ccc(CSc3ccc(Cl)cc3)cc2)CC1`, the viability increase was -2.43% (inactive).

On to `CCOC(=O)c1cnc2ccc(F)cc2c1Nc1ccc2c(c1)OCCO2`, for which the viability increase is -1.56% (inactive).

Consider `O=C1N/C(=C/c2cccn2-c2ccccc2)C(=O)N1c1cccc(Cl)c1`, for which the viability increase is -0.22% (inactive).

Take `NC1=NC(=O)C(Cc2cccc(Cl)c2Cl)S1` (configuration not stated): the viability increase was -0.15% (inactive).

In the case of `O=C1CCCC(O)=C1N=Nc1ccc2ncsc2c1`, the viability increase is -2.88% (inactive).

On to `CC(C)(C)c1ccc(C(=O)NCc2nnc(SCC(=O)N3CCCc4ccccc43)n2-c2ccccc2)cc1`, for which the viability increase was -0.43% (inactive).

In the case of `CCN(CC(=O)NCCc1ccccc1)S(=O)(=O)c1ccc(C)cc1`, the viability increase was -2.77% (inactive).

With `CSCC[C@H](NC(=O)OC(C)(C)C)C(=O)N/N=C/c1cc2ccc(C)cc2nc1Cl`, the viability increase is -3.12% (inactive).

`CCN(CC)CCNCc1ccc(OCc2ccc(Cl)nc2)c(OC)c1`: the viability increase is 1.21% (inactive).

Consider `COc1ccc(Cl)cc1NC(=O)Cn1nc(-c2ccc(C)cc2)n(C)c1=S`, for which the viability increase was -3.24% (inactive).

Regarding `CC(C)(C)CC(C)(C)NCC(O)COCCOc1ccc(Br)cc1` (configuration not stated), the viability increase is -4.69% (inactive).

For the compound `Oc1c(C(c2ccco2)N2CCC3(CC2)OCCO3)sc2ncnn12` (configuration not stated), the viability increase is 0.05% (inactive).

Consider `OC(COc1ccc2c(c1)CCC2)CN1CCN(c2cccc(Cl)c2)CC1` (configuration not stated), for which the viability increase is -3.05% (inactive).

With `Cc1cccc(C(=O)Nc2ccc(CC(=O)O)cc2)c1`, the viability increase is -0.27% (inactive).

In the case of `CC(C)(C)c1ccc(C(=O)CSc2ncn[nH]2)cc1`, the viability increase was 9.85% (active).

In the case of `Cc1ccc(N2C(=O)C(Cc3ccccc3)NC2=S)cc1` (configuration not stated), the viability increase was -0.7% (inactive).

For the compound `COc1cc(C2C(N3C(=O)c4ccccc4C3=O)C(=O)N2c2ccc(C)c(C)c2)cc(OC)c1OC` (configuration not stated), the viability increase was -3.6% (inactive).

In the case of `CC(C)CNC(=O)C(=O)Nc1ccc(N(C)C)cc1`, the viability increase was 0% (inactive).

Regarding `Cn1nccc1CNC(=O)c1ccnn1C`, the viability increase was 10.8% (active).

On to `Cc1cccc(OCc2ccc(C(=O)Nc3ccc(F)cc3)cc2)c1`, for which the viability increase was 4.9% (active).

Take `CCOc1ccc(Nc2nc(Cl)nc(N3CCN(c4ccc(OC)cc4)CC3)n2)cc1`: the viability increase is 1.19% (inactive).

On to `Cc1ccc(NC(=S)NCc2ccccc2Cl)c(C)c1`, for which the viability increase was -3.43% (inactive).

`CC(NC(=O)COC(=O)C1CCN(S(=O)(=O)c2ccccc2C(F)(F)F)CC1)c1ccccc1` (configuration not stated): the viability increase was -1.86% (inactive).

Consider `CCN(CC)c1ccc([N+](=O)[O-])cc1C(=O)O`, for which the viability increase is 0.59% (inactive).

Consider `COc1cc(Cl)c(C)cc1NC(=O)COC(=O)c1cc(SC)ccc1Cl`, for which the viability increase was -0.15% (inactive).

Take `CC(=O)Nc1ccn(Cc2c(F)cccc2Cl)n1`: the viability increase is -1.03% (inactive).

On to `CCC(=O)Nc1ccc(C(=O)Nc2cccc(OC)c2)cc1`, for which the viability increase was -2.62% (inactive).

`Cc1noc(C)c1C(=O)OCC(=O)/C=C1\N(C)c2ccccc2C1(C)C`: the viability increase is -1.22% (inactive).

`Cc1ccc(-n2[nH]c(C)c(/C=N/NC(=O)c3cccc([N+](=O)[O-])c3)c2=O)cc1C`: the viability increase is -4.06% (inactive).

Take `COc1cc(C(=O)Nc2cc(C(F)(F)F)ccc2N2CCOCC2)ccc1O`: the viability increase is -4.55% (inactive).

In the case of `COc1ccc(-c2nn(-c3ccccc3)cc2C(=O)Nc2nc(CC(C)=O)ns2)cc1`, the viability increase was 6.77% (active).

For `COc1cc2c(cc1/C=C1/NC(=O)N(c3ccccc3)C1=O)OCO2`, the viability increase is 0.58% (inactive).

For `O=C(Nc1ccccc1)c1ccc2c(c1)OCO2`, the viability increase is -0.11% (inactive).

For `Cc1ccc(C(=O)NC(C)c2ccccc2)cc1Br` (configuration not stated), the viability increase was 2.53% (inactive).

In the case of `COc1cccc(/C=N/NC(=O)c2[nH]nc3c2CCc2ccccc2-3)c1O`, the viability increase was -0.29% (inactive).

Turning to `Cc1ccc(C(c2sc3nc(C)nn3c2O)N2CCN(c3ccc(F)cc3)CC2)cc1` (configuration not stated), the viability increase was -2.22% (inactive).

For `COc1ccc2c(c1)C(SCC(=O)NCc1ccccc1)CC(C)(C)O2` (configuration not stated), the viability increase is -1.61% (inactive).

Turning to `O=C1CSC2=NCN(c3ccccc3)CN12`, the viability increase is 8.4% (active).

As for `COc1cccc(/C(C)=N/Nc2ncc(Cl)cc2Cl)c1`, the viability increase was -1% (inactive).

As to `CC1CCc2sc(C(=O)N/N=C/C3CCCCC3)cc2C1` (configuration not stated), the viability increase is -1.48% (inactive).

Turning to `Cc1cccc(NC(=O)CSc2nc3c(c(=O)[nH]2)CCCC3)c1C`, the viability increase was -0.17% (inactive).

Regarding `COc1cc(NC(=S)NCCSc2ccc(C)cc2)cc(OC)c1`, the viability increase is -3.24% (inactive).

For `Cc1cccc2cc(CN(Cc3cccs3)C(c3nnnn3C3CCCC3)C(C)C)c(=O)[nH]c12` (configuration not stated), the viability increase was -3.53% (inactive).

With `Cc1nnc(-c2ccc(Oc3ccc(C)c(C)c3)c([N+](=O)[O-])c2)o1`, the viability increase is -1.23% (inactive).

`CS(=O)(=O)N(CC(=O)N1CCN(Cc2ccc3c(c2)OCO3)CC1)c1ccc2c(c1)OCO2`: the viability increase was -1.42% (inactive).

Turning to `O=c1cc(CN2CCN(S(=O)(=O)/C=C/c3ccccc3)CC2)c2ccc(O)cc2o1`, the viability increase is -2.59% (inactive).

Take `COc1ccc(-c2nn(-c3ccccc3)cc2C(=O)Nc2nccs2)cc1OC`: the viability increase was -4.27% (inactive).

On to `N#CC1(NC(=O)COc2ccc3oc4ccccc4c3c2)CCCCC1`, for which the viability increase is 0% (inactive).

For `Cc1ccc(N2C(=O)C3C(c4ccccc4)(C2=O)C3(c2ccccc2)c2ccccc2)cc1` (configuration not stated), the viability increase is 5.37% (active).

With `O=C(Nc1ccn(Cc2ccc(F)cc2)n1)c1ccncc1`, the viability increase was 1.75% (inactive).

Take `Cc1cc(NS(=O)(=O)c2ccc(NC(=S)NC(=O)c3ccc(F)cc3Cl)cc2)no1`: the viability increase was -2% (inactive).

Regarding `O=C(CSc1nc2ccccc2[nH]1)N/N=C/C=C\c1ccccc1[N+](=O)[O-]`, the viability increase was -1.58% (inactive).

Consider `COc1cccc(C2SCC(=O)N2c2cccc(C)c2)c1OC` (configuration not stated), for which the viability increase was -1.69% (inactive).

In the case of `COC(=O)c1onc(-c2c(OC)cc(OC)cc2OC)c1C(=O)OC`, the viability increase is 1.1% (inactive).

Consider `Cc1ccc(OCC(=O)OC(C)CN(C)Cc2ccccc2)cc1` (configuration not stated), for which the viability increase is -1.74% (inactive).

Turning to `CC(=O)NC1C(OCc2ccccc2)OC(COC(C)=O)C(OC(C)=O)C1OC(C)=O` (configuration not stated), the viability increase was -1.54% (inactive).

Turning to `O=C(NCC(F)(F)F)Nc1nnc(C(F)(F)F)s1`, the viability increase was 7.12% (active).

For the compound `Cc1nnnn1/C(=C\c1ccccc1)C(=O)OCC(=O)N1CC2(C)CC1CC(C)(C)C2` (configuration not stated), the viability increase is -4.97% (inactive).

In the case of `O=S(=O)(Nc1ccc(Oc2ncccn2)c(Cl)c1)c1ccc(F)cc1`, the viability increase was -2.28% (inactive).

With `Cc1ccc(NC(=O)c2cccs2)cc1S(=O)(=O)N(C)C`, the viability increase was -1.25% (inactive).

With `COc1ccc(CC(=O)Nc2ccc(C(=O)NC(C)(C)C)cc2)cc1`, the viability increase is 0.14% (inactive).

With `COc1ccc(C(=O)Nc2ccccc2C(=O)N/N=C/c2ccccc2OC)cc1`, the viability increase is -3.65% (inactive).

As for `Cc1ccc(C2C3=C(Nc4[nH]n(-c5ccccc5)c(=O)c42)c2ccccc2C3=O)cc1` (configuration not stated), the viability increase is -0.43% (inactive).

In the case of `Cc1[nH]n(-c2ccccc2)c(=O)c1/C=N/NC(=O)c1ccoc1C`, the viability increase was -1.54% (inactive).

For `COc1ccc2nc(NC(=O)[C@@H]3CCCN3C(=O)c3cccs3)sc2c1`, the viability increase is -1.42% (inactive).

Turning to `Oc1c(C(c2cccs2)N2CCN(c3ccc(F)cc3)CC2)sc2ncnn12` (configuration not stated), the viability increase is 10.6% (active).

With `CCCc1ccc(-c2c(C)sc(NC(=O)c3ccnn3C)c2C#N)cc1`, the viability increase is -1.28% (inactive).

Turning to `O=C(NCc1ccco1)C1CCCN(S(=O)(=O)c2cnc[nH]2)C1` (configuration not stated), the viability increase is -1.18% (inactive).

In the case of `Cc1ccc(CSCC(N)C(=O)O)cc1` (configuration not stated), the viability increase was 1.44% (inactive).

As to `C/C(=N/NC(=S)Nc1ccccc1)c1ccc2c(c1)OCO2`, the viability increase was 7.99% (active).

For `COc1ccc(-n2ncc3c(N4CCc5ccccc54)ncnc32)cc1`, the viability increase is -1.22% (inactive).

`CC1(C)CC(=O)C2=C(C1)N=C1SCCC(=O)N1C2c1ccc(C(F)(F)F)cc1` (configuration not stated): the viability increase is 9.27% (active).

For the compound `CCOP(=O)(OCC)C(Nc1cccc(C)c1)c1ccc(F)cc1` (configuration not stated), the viability increase is 0.43% (inactive).

With `O=C(C1CC1)N1CCN=C1SCc1ccc(Cl)cc1`, the viability increase was 4.76% (active).

With `Cc1cc(NC(=O)CCC2COc3ccccc3O2)no1` (configuration not stated), the viability increase is 0% (inactive).

Take `Cc1cc(C(=O)N/N=C/c2cc([N+](=O)[O-])cc(C)c2O)n[nH]1`: the viability increase is 5.47% (active).

For `COc1cc(C(=S)NC2CCCCC2)ccc1O`, the viability increase is -2.71% (inactive).

As to `Cc1scc(C(=O)NNC(=S)NCC(C)C)c1C`, the viability increase is 0.83% (inactive).

Consider `CC(C)COP(=O)(c1ccc(N(C)C)cc1)C(Nc1ccccc1)c1cccnc1` (configuration not stated), for which the viability increase is -3.48% (inactive).
